# Reference: PubChem BioAssay
# Calls of active or inactive are those of the source. Unless noted, no rule for the calls is given here.
# Legend:
# [1] = HepG2 liver cancer cell viability effects, profiling panel, resazurin fluorescence, 24 h, PK04 Diversity Set (AID 1172); details: higher = more signal
# [2] = basal S. cerevisiae growth modulation, no modifier, primary screen, OD600, strain BY4716, 24 h, basal condition (AID 1173); details: OD600, 24 h, higher = more signal, called active from +8 up or from −8 down
# [3] = MM1S myeloma cell viability, profiling panel, resazurin fluorescence, basal, 24 h, PK04 Diversity Set (AID 1174); details: higher = more signal, called active from +8 up or from −8 down;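 also: MM1S multiple myeloma cell line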
# [4] = molecular target: Dihydroorotate dehydrogenase (quinone), mitochondrial (Plasmodium falciparum (isolate 3D7)) (UniProt Q08210); experiment: PfDHODH enzyme inhibitors, primary screen, biochemical, C-terminal His tag, absorbance 600 nm (AID 1175); details: DCIP absorbance 600 nm, higher = more signal, called active from +8 up or from −8 down;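 also: recombinant parasite enzyme with a five histidine tag at its C terminus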
# Sequence of Dihydroorotate dehydrogenase (quinone), mitochondrial (Plasmodium falciparum (isolate 3D7)) (Q08210 whole entry, looked up): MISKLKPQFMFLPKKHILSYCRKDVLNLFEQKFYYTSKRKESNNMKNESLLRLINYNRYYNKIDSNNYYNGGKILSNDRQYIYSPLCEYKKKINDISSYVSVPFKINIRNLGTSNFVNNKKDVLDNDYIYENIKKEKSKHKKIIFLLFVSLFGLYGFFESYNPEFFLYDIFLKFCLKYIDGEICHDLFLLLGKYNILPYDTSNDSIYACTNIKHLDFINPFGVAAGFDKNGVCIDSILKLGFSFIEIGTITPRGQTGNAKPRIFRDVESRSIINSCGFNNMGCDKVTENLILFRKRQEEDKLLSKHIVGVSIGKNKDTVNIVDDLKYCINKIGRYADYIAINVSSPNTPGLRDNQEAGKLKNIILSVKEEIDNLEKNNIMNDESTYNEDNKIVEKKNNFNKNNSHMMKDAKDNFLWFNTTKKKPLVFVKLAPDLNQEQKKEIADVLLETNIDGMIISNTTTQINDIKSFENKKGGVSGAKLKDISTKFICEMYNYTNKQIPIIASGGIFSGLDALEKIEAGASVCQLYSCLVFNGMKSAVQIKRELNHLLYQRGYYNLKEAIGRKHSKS
# [5] = P. aeruginosa biofilm formation inhibitors, primary screen, strain PAO1, LB-PBS medium, absorbance 600 nm (AID 1176); details: P. aeruginosa PAO1 growth/biofilm, A600, 12 h; higher = more signal
# [6] = S. cerevisiae RM11-1a growth modifiers, primary screen, strain RM11-1a, OD600, basal, 24 h (AID 1177); details: OD600, 24 h, higher = more signal, called active from +8 up or from −8 down;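 also: cultures grown under basal conditions with no added stressor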
# [7] = E. coli acrAB mutant growth effects, primary screen, E. coli filamentation inducers, strain DRC39, OD650, 24 h (AID 1178); details: higher = more signal, called active from +8 up or from −8 down;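 also: growth measured as culture turbidity by optical density at 650 nm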
# [8] = E. coli acrAB mutant growth effects, primary screen, E. coli filamentation inducers, strain DRC39, OD650, 48 h (AID 1179);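 also: screen aims at cell division blockers that make cells filament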; details: E. coli DRC39 delta-acrAB growth, higher = more signal, called active from +8 up or from −8 down
# [9] = RPMI8226 myeloma cell viability, profiling panel, resazurin fluorescence, basal, 24 h, PK04 Diversity Set (AID 1180); details: higher = more signal;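 also: RPMI8826 multiple myeloma cell line at 5000 cells per well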
# [10] = molecular target: E3 ubiquitin-protein ligase XIAP (Homo sapiens) (UniProt P98170); experiment: XIAP binders, primary screen, biophysical, small-molecule microarray, fluorescence 635 nm (AID 1181); details: small-molecule microarray binding, higher = more signal;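 also: score merges 667 nm emission and signal to noise over triplicate slides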
# Sequence of E3 ubiquitin-protein ligase XIAP (Homo sapiens) (P98170 whole entry, looked up): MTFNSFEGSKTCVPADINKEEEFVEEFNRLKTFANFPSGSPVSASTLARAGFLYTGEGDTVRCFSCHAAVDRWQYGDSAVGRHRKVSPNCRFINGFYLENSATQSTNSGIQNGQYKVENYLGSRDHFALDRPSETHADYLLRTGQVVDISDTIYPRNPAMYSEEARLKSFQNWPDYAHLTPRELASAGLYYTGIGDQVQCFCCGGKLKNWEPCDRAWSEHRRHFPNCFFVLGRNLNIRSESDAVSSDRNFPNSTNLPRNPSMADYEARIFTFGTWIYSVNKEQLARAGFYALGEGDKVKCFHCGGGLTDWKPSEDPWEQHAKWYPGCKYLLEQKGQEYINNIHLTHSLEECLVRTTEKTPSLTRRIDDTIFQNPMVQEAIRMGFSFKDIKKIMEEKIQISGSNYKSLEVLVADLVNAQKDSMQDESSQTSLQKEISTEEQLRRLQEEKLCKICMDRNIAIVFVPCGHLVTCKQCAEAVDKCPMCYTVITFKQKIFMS
# [11] = tested on: XIP peptide (Xip251-270) binding; experiment: small-molecule binders of XIP peptide, primary screen, biochemical, small-molecule microarray, fluorescence 635/667 nm, 0.1 µg/mL protein (AID 1182); details: fluorescent protein binding, 635 nm, higher = more signal, called active from +8 up or from −8 down
# XIP peptide (Xip251-270) = experiment: small-molecule binders of XIP peptide, primary screen, biochemical, small-molecule microarray, fluorescence 635/667 nm, 0.5 µg/mL protein (AID 1183); details: small-molecule microarray binding, fluorescence 635 nm; higher = more signal
# [12] = Plasmodium falciparum growth inhibition, primary screen, strain 3D7, DAPI fluorescence, 100 nL (AID 1184);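 also: parasites grown inside human red blood cells in medium with human serum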; details: P. falciparum 3D7 growth, 3 d, higher = more signal
# [13] = molecular target: Homeobox protein Hox-A13 (Mus musculus) (UniProt Q62424); experiment: inhibitors of HoxA13-DNA binding, primary screen, biochemical, fluorescence polarization, labeled oligonucleotide (AID 1185); details: 15 min, higher = more signal, called active from +8 up or from −8 down
# Sequence of Homeobox protein Hox-A13 (Mus musculus) (Q62424 whole entry, looked up): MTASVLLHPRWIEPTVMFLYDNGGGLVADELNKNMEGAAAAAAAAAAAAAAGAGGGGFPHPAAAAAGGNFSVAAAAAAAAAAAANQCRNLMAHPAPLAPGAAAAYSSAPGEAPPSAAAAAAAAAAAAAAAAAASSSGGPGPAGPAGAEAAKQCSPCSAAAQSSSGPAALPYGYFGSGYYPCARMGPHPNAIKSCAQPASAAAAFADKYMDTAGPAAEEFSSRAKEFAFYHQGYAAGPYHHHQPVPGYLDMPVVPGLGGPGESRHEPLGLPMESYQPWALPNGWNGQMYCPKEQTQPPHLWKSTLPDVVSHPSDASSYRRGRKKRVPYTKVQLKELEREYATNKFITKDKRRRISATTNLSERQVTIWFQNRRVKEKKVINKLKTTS
# [14] = inhibitors of hydroxyurea-induced Chk1 phosphorylation, primary screen, imaging, HeLa, phospho-Chk1 antibody, percent positive cells (AID 1186); details: hydroxyurea-induced phospho-Chk1 immunofluorescence imaging, higher = more signal
# [15] = inhibitors of hydroxyurea-induced Chk1 phosphorylation, primary screen, imaging, HeLa, phospho-Chk1 nuclear intensity (AID 1187); details: hydroxyurea-induced phospho-Chk1 immunofluorescence imaging, higher = more signal
Structure (SMILES),z-score [1],z-score [2],z-score [3],composite z-score [4],z-score [5],z-score [6],z-score [7],z-score [8],z-score [9],composite z-score [10],composite z-score [11],composite z-score (XIP peptide (Xip251-270)),z-score [12],z-score [13],z-score [14],z-score [15]
CCOC(=O)C1=CC[C@@H](c2ccc(OC)cc2)N(S(=O)(=O)c2ccc(C)cc2)[C@H]1c1ccc(C)cc1,0.164,1.31 (inactive),-0.616 (inactive),-0.329 (inactive),-0.0601 (inactive),-0.187 (inactive),-0.346 (inactive),-0.148 (inactive),-0.652,0.126,0.3 (inactive),0.44,0.869,-0.57 (inactive),-0.0113 (inactive),-0.5 (inactive)
C=CC[C@@]12N=C(c3ccc(OCCCO)cc3)O[C@@H]1c1ccccc1N(CCC)C2=O,0.167,-2.22 (inactive),-1.19 (inactive),-0.147 (inactive),1.2 (inactive),0.829 (inactive),0.215 (inactive),1.02 (inactive),-0.473,-0.132,2.48 (inactive),0.759,-2.25,-4.8 (inactive),0.291 (inactive),0.58 (inactive)
O=C1N(Cc2ccccc2)c2ccccc2C[C@@]12COC(c1ccc(OCCCO)cc1)=N2,0.792,-0.248 (inactive),-1.61 (inactive),0.0144 (inactive),1.39 (inactive),0.903 (inactive),1.17 (inactive),-0.187 (inactive),0.712,0.0578,1.45 (inactive),0.308,-2.23,-5.21 (inactive),0.0438 (inactive),0.311 (inactive)
COC(=O)[C@@]1(Cc2ccc(OC)cc2)[C@H]2c3cc(C(=O)N4CCCC4)n(Cc4ccc(Cl)c(C(F)(F)F)c4)c3C[C@H]2CN1C(=O)c1ccccc1,0.27,0.681 (inactive),-0.267 (inactive),-0.902 (inactive),0.135 (inactive),0.276 (inactive),-0.88 (inactive),0.404 (inactive),-0.859,-0.064,0.151 (inactive),0.45,-1.37,0.806 (inactive),-0.842 (inactive),-0.559 (inactive)
CN(C)CCCCNC(=O)[C@H]1C[C@H]2C(=O)NCC(=O)N2[C@H]1c1ccc(O)cc1,1.1,-0.0401 (inactive),0.917 (inactive),0.373 (inactive),-0.599 (inactive),1.56 (inactive),0.0662 (inactive),-0.363 (inactive),0.511,0.147,0.372 (inactive),0.815,0.185,-4.67 (inactive),-0.15 (inactive),-0.186 (inactive)
COc1ccc([Si](C)(C)[C@H]2[C@H](CCO)O[C@@]3(C(=O)N(Cc4ccc(NC(=O)[C@H](C)O)cc4)c4ccccc43)[C@@H]2C)cc1,-4.93,0.532 (inactive),-8.02 (active),-0.0575 (inactive),-0.753 (inactive),3.05 (inactive),-0.106 (inactive),-0.802 (inactive),-6.21,-0.0592,3.4 (inactive),0.596,-2.7,-4.86 (inactive),-0.704 (inactive),-0.43 (inactive)
CN1C(=O)C2C=CC(C(O)c3ccc(-c4ccccc4)s3)N(NC(=O)OC(C)(C)C)C2C1=O (centres undefined),-0.807,0.537 (inactive),-0.629 (inactive),0.63 (inactive),1.08 (inactive),0.432 (inactive),0.28 (inactive),-0.0168 (inactive),-0.694,-0.162,0.359 (inactive),0.912,0.428,-4.15 (inactive),0.307 (inactive),0.239 (inactive)
COC(=O)C1=CC(CCCO)=CC(c2cccs2)N(Cc2cc3c(cc2Br)OCO3)C=C1C(=O)OC (centres undefined),-0.245,-0.23 (inactive),0.182 (inactive),-0.851 (inactive),0.173 (inactive),1.92 (inactive),0.404 (inactive),-0.372 (inactive),0.365,0.344,1.07 (inactive),0.763,-1.26,-4.49 (inactive),0.132 (inactive),0.454 (inactive)
NC(=O)NCC#Cc1ccc2c(c1)[C@]1(C(=O)N2)[C@H](c2ccc(OCCO)cc2)N2[C@H](c3ccccc3)[C@H](c3ccccc3)OC(=O)[C@H]2[C@@H]1C(=O)O,-0.983,-0.434 (inactive),0.117 (inactive),-0.996 (inactive),1.01 (inactive),-0.264 (inactive),0.427 (inactive),-0.533 (inactive),0.15,-0.0013,0.348 (inactive),-0.0846,-1.17,-5.33 (inactive),0.31 (inactive),0.2 (inactive)
